Among the data in PubChem BioAssay are fold change, cell count and z-score values, retold here.

Molecules are shown by their SMILES. Where “and” joins values, the source holds several entries; their conditions need not be identical. Identical values can stand only once. Calls of active or inactive are those of the source.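 The calls were made as follows, unless noted: active = compounds whose cell count with miR-34 switched on is under 0.7 times the count with it off; inactive = the rest.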 Where a SMILES comes first, the peptide text is derived from it. [ ]: non-standard residue; d: D form. pGlu = O=C1CC[CH](C(=O)O)N1; Thz = O=C(O)[CH]1CSCN1

Experiment [1] is described as follows: sensitizers of A549 cells to miR-34 induction, primary screen, imaging, A549 dox-inducible miR-34, nuclei and caspase counts (AID 1347080). Also: test concentration not given here. As to conditions: A549 miR-34 inducible, Hoechst nuclei count, 48 h.
Experiment [2] is described as follows: survival rescue of mitochondrial mutant cells in low glucose, primary screen, MELAS cybrids, Rieske KO mouse fibroblasts, CellTiter-Glo (AID 1508586;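 active = mean z-score across replicates of 1.96 or higher in either the MELAS or the Rieske mutant cell line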;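 also: test concentration not given here; z relative to plate mean and SD of compound and empty wells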). (In general: Cellular ATP, detected with luciferase, serves as a proxy for viable cell number.)
Experiment [3] is described as follows: viability rescue of complex I mutant cybrids, primary screen, cell-based, galactose medium, ATP luminescence (AID 1645843;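 active = z-score of at least 1.8 in each of two replicates, scored against plate mean and spread of sample wells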;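 also: positive z means more ATP and so rescue of galactose-driven cybrid death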). To be noted: complex I mutant cybrid cells, 72 h, stronger effect = higher value.
Setting [4] is: stronger effect = lower value, cell number ratio, induced over uninduced.
The mark [5] stands for this setting: measured here: relative caspase fold change +Dox/-Dox.
Setting [6] is: measured here: total cells with miR-34 induction, stronger effect = lower value.
Setting [7] is: measured here: total cells without miR-34 induction.
Where [8] appears, read: MELAS cybrid survival, CellTiter-Glo 48 h, stronger effect = higher value.
The mark [9] stands for this setting: Rieske KO mouse fibroblast survival, CellTiter-Glo 72 h.

Regarding `Cc1nn(C)c(C)c1-c1ccnc(NCCc2nc3ccc(Cl)cc3[nH]2)n1`, the results for the fold change in experiment [1] (setting [4]) and in experiment [1] (setting [5]) were 0.924 (inactive) and 3.32, respectively. The values for the cell count in experiment [1] (setting [6]) and in experiment [1] (setting [7]) were 1430 and 1550, respectively. In addition, the z-score in experiment [2] (setting [8]) was -0.908 (inactive); in experiment [2] (setting [9]), 0.453; in experiment [3] it was -0.38 (inactive).
As for `Cc1ccc(NC(=O)NCCSCc2ccc(CN(C)C)o2)cc1Cl`, the fold change in experiment [1] (setting [4]) is 0.882 (inactive); in experiment [1] (setting [5]), 0.585. Also, the values for the cell count in experiment [1] (setting [6]) and in experiment [1] (setting [7]) were 6630 and 7520, respectively. Also, the figures for the z-score in experiment [2] (setting [8]), in experiment [2] (setting [9]) and in experiment [3] were 0.133 (inactive), -0.401 and -1.04 (inactive), respectively.
As for `CCn1cnc(NC(=O)N(C)Cc2cccc3ncccc23)n1`, the fold change in experiment [1] (setting [4]) is 0.944 (inactive); in experiment [1] (setting [5]), 1.82. Besides, the cell count in experiment [1] (setting [6]) was determined as 9300; in experiment [1] (setting [7]) it was 9840. The z-score in experiment [2] (setting [8]) is -0.163 (inactive); in experiment [2] (setting [9]) it was -0.316; in experiment [3], -0.465 (inactive).
For `O=C(O)c1ccc(-c2cc(Cl)ccc2Cl)o1`, the results for the fold change in experiment [1] (setting [4]) and in experiment [1] (setting [5]) were 0.874 (inactive) and 0.439, respectively. The cell count in experiment [1] (setting [6]) turned out to be 8600; in experiment [1] (setting [7]) it was 9840. Further, the z-score is -0.277 (inactive) in experiment [2] (setting [8]), 0.0393 in experiment [2] (setting [9]) and 0.44 (inactive) in experiment [3].
On to `NC(=O)Cc1c[nH]c2ccccc12`, for which the fold change in experiment [1] (setting [4]) is 0.914 (inactive); in experiment [1] (setting [5]), 0.482. The values for the cell count in experiment [1] (setting [6]) and in experiment [1] (setting [7]) were 8170 and 8950, respectively. In addition, the values for the z-score in experiment [2] (setting [8]), in experiment [2] (setting [9]) and in experiment [3] were 0.728 (inactive), -0.479 and 0.1 (inactive), respectively.
For `O=[N+]([O-])c1ccc(-c2ccn[nH]2)cc1`, the fold change is 0.922 (inactive) in experiment [1] (setting [4]) and 0.744 in experiment [1] (setting [5]). Besides, the cell count came out at 8360 in experiment [1] (setting [6]) and 9070 in experiment [1] (setting [7]). Besides, the z-score in experiment [2] (setting [8]) was -0.915 (inactive); in experiment [2] (setting [9]), -0.293; in experiment [3], 0.59 (inactive).
With `CC(O)c1cn(C2CCN(c3ncnc4nc[nH]c34)CC2)nn1` (configuration not stated), the fold change in experiment [1] (setting [4]) is 0.902 (inactive); in experiment [1] (setting [5]), 1.71. The figures for the cell count in experiment [1] (setting [6]) and in experiment [1] (setting [7]) were 9250 and 10300, respectively. Further, the z-score in experiment [2] (setting [8]) was 0.294 (inactive); in experiment [2] (setting [9]), -0.198; in experiment [3] it was -0.55 (inactive).
Regarding `CC(C)C1CCC(C(=O)NC(Cc2ccccc2)C(=O)O)CC1` (configuration not stated), the fold change in experiment [1] (setting [4]) is 0.94 (inactive) and 0.917 (inactive); in experiment [1] (setting [5]), 2.3 and 1.08. Also, the cell count in experiment [1] (setting [6]) is 9290 and 9300; in experiment [1] (setting [7]), 9880 and 10100. The z-score in experiment [2] (setting [8]) is -0.394 (inactive); in experiment [2] (setting [9]), 0.0104; in experiment [3], 0.805 (inactive).
On to `Oc1ccc(C=Cc2cc(O)cc(O)c2)cc1`, for which the fold change in experiment [1] (setting [4]) was 2.61 (inactive) and 0.913 (inactive); in experiment [1] (setting [5]), 1.12 and 0.945. Moreover, the cell count in experiment [1] (setting [6]) is 6320 and 7520; in experiment [1] (setting [7]), 2420 and 8230. Moreover, the results for the z-score in experiment [2] (setting [8]), in experiment [2] (setting [9]) and in experiment [3] were -0.411 (inactive), 0.338 and 1.1 (inactive), respectively.
As to `NC(=O)NC(CCC(=O)O)C(=O)O` (configuration not stated), the fold change is 0.857 (inactive) in experiment [1] (setting [4]) and 0.229 in experiment [1] (setting [5]). In addition, the values for the cell count in experiment [1] (setting [6]) and in experiment [1] (setting [7]) were 8940 and 10400, respectively. The z-score was 0.385 (inactive) in experiment [2] (setting [8]), -0.000429 in experiment [2] (setting [9]) and 0.4 (inactive) in experiment [3].
In the case of `COc1cccc(-n2cc(-c3ccnc(NCCc4cnc[nH]4)n3)cn2)c1`, the fold change in experiment [1] (setting [4]) is 0.891 (inactive); in experiment [1] (setting [5]), 1.29. Further, the cell count is 7850 in experiment [1] (setting [6]) and 8810 in experiment [1] (setting [7]). Moreover, the z-score in experiment [2] (setting [8]) was -0.718 (inactive); in experiment [2] (setting [9]), 0.696; in experiment [3], 1.87 (inactive).
Take `O=C1CCC(C(=O)N2CSCC2C(=O)O)N1` (configuration not stated) ([pGlu]-[Thz]-OH; configuration not given here): the fold change in experiment [1] (setting [4]) is 0.957 (inactive) and 1 (inactive); in experiment [1] (setting [5]) it was 1.75 and 0.634. Further, the cell count is 9270 and 8110 in experiment [1] (setting [6]); 9680 and 8100 in experiment [1] (setting [7]). The z-score in experiment [2] (setting [8]) is -0.302 (inactive); in experiment [2] (setting [9]), -0.109; in experiment [3], 0.45 (inactive).
Regarding `O=C(O)CSc1nc(-c2cccc(Cl)c2)no1`, the fold change in experiment [1] (setting [4]) was 0.912 (inactive); in experiment [1] (setting [5]) it was 0.254. Further, the figures for the cell count in experiment [1] (setting [6]) and in experiment [1] (setting [7]) were 8810 and 9660, respectively. Besides, the values for the z-score in experiment [2] (setting [8]), in experiment [2] (setting [9]) and in experiment [3] were 0.659 (inactive), -0.279 and 0.49 (inactive), respectively.
Regarding `O=C(O)C=Cc1ccccc1O`, the figures for the fold change in experiment [1] (setting [4]) and in experiment [1] (setting [5]) were 0.911 (inactive) and 0.83, respectively. The cell count is 8740 in experiment [1] (setting [6]) and 9590 in experiment [1] (setting [7]). Also, the figures for the z-score in experiment [2] (setting [8]), in experiment [2] (setting [9]) and in experiment [3] were 0.0698 (inactive), 0.0548 and 0.245 (inactive), respectively.
As to `CNC1CCC(c2ccc(Cl)c(Cl)c2)c2ccccc21` (configuration not stated), the fold change in experiment [1] (setting [4]) is 0.897 (inactive) and 0.972 (inactive); in experiment [1] (setting [5]) it was 1.54 and 0.385. The cell count in experiment [1] (setting [6]) was 3400 and 7100; in experiment [1] (setting [7]), 3800 and 7300. Also, the z-score in experiment [2] (setting [8]) is -0.116 (inactive); in experiment [2] (setting [9]), -0.231; in experiment [3] it was -1.88 (inactive).
As for `CN1CCN(Cc2cccc3cccnc23)CC1CCO` (configuration not stated), the fold change in experiment [1] (setting [4]) was 0.928 (inactive); in experiment [1] (setting [5]) it was 1.86. The cell count in experiment [1] (setting [6]) came out at 8360; in experiment [1] (setting [7]), 9010. Besides, the z-score is 0.709 (inactive) in experiment [2] (setting [8]), -1.63 in experiment [2] (setting [9]) and -0.585 (inactive) in experiment [3].
As for `CC(C)C(NC(=O)Cc1c[nH]c2ccccc12)C(=O)O` (configuration not stated), the results for the fold change in experiment [1] (setting [4]) and in experiment [1] (setting [5]) were 0.857 (inactive) and 0.806, respectively. The values for the cell count in experiment [1] (setting [6]) and in experiment [1] (setting [7]) were 8140 and 9500, respectively. Also, the z-score in experiment [2] (setting [8]) was -1.19 (inactive); in experiment [2] (setting [9]), -0.306; in experiment [3], 0.47 (inactive).
Consider `Cc1nc(NC(=O)NCC2COc3ccccc3O2)nn1C(C)C` (configuration not stated), for which the fold change was 0.958 (inactive) in experiment [1] (setting [4]) and 1.49 in experiment [1] (setting [5]). Besides, the values for the cell count in experiment [1] (setting [6]) and in experiment [1] (setting [7]) were 8560 and 8940, respectively. In addition, the z-score is -0.362 (inactive) in experiment [2] (setting [8]), 0.824 in experiment [2] (setting [9]) and 2.15 (active) in experiment [3].
On to `c1cc(-c2nc(Cc3ccsc3)no2)c2nccnc2c1`, for which the fold change in experiment [1] (setting [4]) was 0.89 (inactive); in experiment [1] (setting [5]), 0.787. The cell count in experiment [1] (setting [6]) is 8210; in experiment [1] (setting [7]) it was 9220. The z-score was -0.0904 (inactive) in experiment [2] (setting [8]), 1.15 in experiment [2] (setting [9]) and 0.105 (inactive) in experiment [3].
`CC(C)(C)Nc1nc(N)c(C(=O)c2ccccc2)s1`: the fold change in experiment [1] (setting [4]) was 0.899 (inactive); in experiment [1] (setting [5]) it was 0.5. Also, the cell count was 6780 in experiment [1] (setting [6]) and 7540 in experiment [1] (setting [7]). The z-score in experiment [2] (setting [8]) is 3.13 (active); in experiment [2] (setting [9]), 0.287; in experiment [3], 0.55 (inactive).
With `Cc1nsc(NC(=O)N2CCCC(C)(O)C2)n1` (configuration not stated), the fold change in experiment [1] (setting [4]) was 0.901 (inactive); in experiment [1] (setting [5]) it was 0.878. In addition, the figures for the cell count in experiment [1] (setting [6]) and in experiment [1] (setting [7]) were 9190 and 10200, respectively. Also, the z-score in experiment [2] (setting [8]) was -0.195 (inactive); in experiment [2] (setting [9]), -0.423; in experiment [3] it was -0.565 (inactive).
